# This is a sample that favours compounds with a hit; in the whole collection about 1.8% have one here.
# LANA-H2A inh: blocks KSHV LANA binding to histone H2A/H2B; cell-free LANA-H2A/H2B peptide, fluorescence polarization; inhibition, % (test concentration not listed); actives 0.6% (n = 320,000); in the data active = inhibition mostly above about 10%, no sharp cut-off; inactive = mostly below about 6.7%
# GRK2 aptamer HTS: human GRK2 inhibition via aptamer displacement; P25098; bead flow cytometry, FAM-aptamer displacement from GRK2; inhibition of aptamer binding, % at 10 µM; actives 0.59% (n = 330,000); AID 488847;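 active = inhibition of aptamer binding above 40%, roughly 3 SD of noise, on plates passing a quality check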;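 note: median bead fluorescence of bound FAM aptamer so fluorescent compounds give negative values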
# Target sequence (P25098 whole entry, looked up): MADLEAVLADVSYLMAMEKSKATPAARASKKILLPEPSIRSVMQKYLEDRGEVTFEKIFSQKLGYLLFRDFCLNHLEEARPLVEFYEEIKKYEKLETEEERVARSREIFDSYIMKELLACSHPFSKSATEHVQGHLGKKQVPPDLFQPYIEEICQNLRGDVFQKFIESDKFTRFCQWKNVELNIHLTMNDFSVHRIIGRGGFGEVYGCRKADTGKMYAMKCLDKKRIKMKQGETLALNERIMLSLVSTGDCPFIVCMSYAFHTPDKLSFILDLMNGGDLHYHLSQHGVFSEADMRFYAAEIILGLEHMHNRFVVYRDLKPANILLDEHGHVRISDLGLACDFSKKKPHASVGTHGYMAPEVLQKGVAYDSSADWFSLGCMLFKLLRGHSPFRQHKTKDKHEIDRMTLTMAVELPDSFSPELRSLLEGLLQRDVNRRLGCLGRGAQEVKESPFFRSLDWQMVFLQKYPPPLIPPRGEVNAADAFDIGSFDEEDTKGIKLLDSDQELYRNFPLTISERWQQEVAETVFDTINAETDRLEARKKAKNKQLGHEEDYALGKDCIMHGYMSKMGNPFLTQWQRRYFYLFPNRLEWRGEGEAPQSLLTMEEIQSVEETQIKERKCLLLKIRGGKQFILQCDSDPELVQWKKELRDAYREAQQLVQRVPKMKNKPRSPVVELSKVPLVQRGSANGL
# PKD1 inh: PKD1 (human) kinase inhibition. Q15139. PKD1 kinase fluorescence polarization assay. inhibition, % (concentration not given with the values). actives 0.056% (n = 200,000). AID 797
# VLA-4 inh: inhibition in a human VLA-4 binding assay; inhibition, % (about 7 µM as worked out from the volumes in the protocol); VLA-4 expressing cells, ligand binding flow cytometry; AID 2557; actives 0.2% (n = 330,000)
# HDAC3 inh: human HDAC3 inhibition; actives 0.15% (n = 320,000); O15379; inhibition, % at 8.3 µM; recombinant HDAC3, fluorogenic peptide/trypsin coupled, fluorescence; in the data active = inhibition above about 26%, passing the limit was not always enough
# Pemphigus Ab inh: inhibitors of pemphigus antibody binding to human desmoglein-3; P32926; DSG3-coupled beads, scFv-anti-DSG3-GFP binding, flow cytometry; hits give low values; binding (percent of control), % at 10 µM; actives 0.48% (n = 310,000); AID 588358;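 active = binding more than 3 SD below its plate's average and above zero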;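 note: hits lower antibody fragment binding to DSG3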
# GRK2 CP1: confirmation of human GRK2 inhibitors displacing RNA aptamer; actives 4% (n = 2,000); aptamer displacement, % at 10 µM; shares compounds with GRK2 aptamer HTS; bead-bound GRK2, FAM-aptamer displacement, flow cytometry;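 active = aptamer displacement above 40%, near three times the noise of non-fluorescent compounds, on plates passing quality checks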;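 note: negative values mostly reflect intrinsic compound fluorescence rather than true enhancement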
# Aptamer quench: fluorescent aptamer quenching in GRK2 counter-screen dose response; Fluorescent RNA aptamer beads, flow cytometry; hits give high values; 110 tested, under 10 active; AID 504521; fluorescence change (kMESF span), kMESF (concentration not given with the values); shares compounds with GRK2 aptamer HTS;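 active = compounds whose bead fluorescence drops by more than 37 kMESF across the dose range, marking them as dye quenchers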
# FAM quench CP1: counter-screen for GRK2 aptamer inhibitors: fluorescent aptamer quenchers | shares compounds with GRK2 aptamer HTS | Carboxyfluorescein RNA aptamer on beads, flow cytometry quenching; hits give low values | fluorescence response (% of DMSO), % at 10 µM | 2,000 tested, under 10 active;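 active = compounds that quench the bead-bound fluorescent RNA probe, cutting fluorescence to under half of the solvent control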;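 note: counterscreen run without GRK2 so only probe quenching by compound is measured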
# GRK2 confirm 2: confirmation of human GRK2 inhibitors binding RNA aptamer site; shares compounds with GRK2 aptamer HTS; bead-bound GRK2, FAM-aptamer displacement, flow cytometry; inhibition of aptamer binding, % at 10 µM; 360 tested, under 10 active;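 active = inhibition of aptamer binding above 40%, about triple the noise seen with nonglowing compounds, on plates passing quality control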;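 note: negative values mostly come from compounds that fluoresce themselves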
# FAM quench SP: quenches fluorescent RNA aptamer, GRK2 hit artifact | shares compounds with GRK2 aptamer HTS | carboxyfluorescein RNA aptamer beads, flow cytometry quenching; hits give low values | fluorescence response vs DMSO, % at 10 µM | 360 tested, under 10 active | AID 588494;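 active = response vs DMSO under 50%, meaning signal dropped by over half, treated as fluorescence quencher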;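 note: labelled aptamer on streptavidin beads without GRK2 as a quench counter-screen; 100% = bead fluorescence of DMSO wells and lower means quenching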
# FAM quench DR: counter-screen for GRK2 aptamer binding inhibitors: aptamer fluorescence quenching; shares compounds with GRK2 aptamer HTS; Bead-bound FAM RNA aptamer fluorescence quenching, flow cytometry; hits give low values; fluorescence ratio to DMSO, % at 11.1 µM; 35 tested, under 10 active;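 active = compounds that dim the fluorescent label, raw bead signal shifting by over 33 units between lowest and highest dose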
# An asterisk follows results filed as active; ? = inconclusive; . = no result given. Cut-off read from the data, not from the text of the source, unless noted: active = inhibition above about 50%; inactive = the rest.
SMILES,LANA-H2A inh,GRK2 aptamer HTS,PKD1 inh,VLA-4 inh,HDAC3 inh,Pemphigus Ab inh,GRK2 CP1,FAM quench CP1,others
CCc1ccc(CNc2ccc3c(c2)ncn3C(C)(C)C)cc1,-3,0,.,8,-5,96,-6,98,
CCn1nc(C(=O)Nc2cccc(C(F)(F)F)c2)c(Cl)c1Cl,4,53*,-6,6,8,91,1,102,
C=CCOc1c(/C=N\NC(N)=O)cccc1OC,2,3,.,0,3,110,.,.,
C[C@@H]1CN([C@@H](C)CO)C(=O)CCCn2nncc2CO[C@H]1CN(C)S(=O)(=O)c1cn(C)cn1,.,.,.,.,.,103,.,.,
CCCCC(c1nnnn1C(C)C)N1CCN(C(=O)c2ccco2)CC1 (stereo unspecified),-5,0,.,-7,1,97,.,.,
O=C(Nc1cc(S(=O)(=O)N2CCOCC2)ccc1N1CCCC1)c1cc(=O)[nH]c2ccccc12,2,4,.,-3,.,90,.,.,
COc1ccc(/C=N/NC(=O)c2nn(-c3ccccc3)c(=O)c3c(N)scc23)cc1,1,0,7,0,0,.,.,.,
O=S(=O)(c1ccccc1OC(F)(F)F)N1CCN(c2ccnc3cc(Cl)ccc23)CC1,-4,77*,.,1,-10,116,.,.,GRK2 confirm 2=16;FAM quench SP=101
CC(=O)c1ccc(-c2cccc([C@H]3[C@@H]4C=CC[C@@H](C)[C@@H]4C(=O)N3Cc3ccccc3)c2)cc1,.,0,.,.,.,97,.,.,
Nc1nc(N2CCN(C(c3ccccc3)c3ccccc3)CC2)n[nH]1,5,0,-9,15,1,99,.,.,
CSc1ccc(C=O)cc1,-11,73*,.,15,2,98,-14,93,
O=S(=O)(/C=C/c1ccccc1)c1ccccc1,-1,2,0,5,-4,104,.,.,
Nc1nc(N)nc(-c2cc(Cl)ccc2Cl)n1,3,2,.,-5,2,105,.,.,
Cn1c(N2CCN(C(c3ccccc3)c3ccccc3)CC2)nc2ccccc21,-14,98*,.,8,2,113,-2,151,
COCCCNCCCCOc1ccc(Br)cc1Cl,-3,41*,-1,-2,4,94,.,.,GRK2 confirm 2=14;FAM quench SP=99
Nc1nc(NCCO)nc(N2CCCCCC2)c1[N+](=O)[O-],-2,5,.,7,-5,100,.,.,
NS(=O)(=O)c1cc(C(=O)NC2CCSc3ccccc32)ccc1Cl (stereo unspecified),2,51*,.,9,-1,110,18,96,
Nc1c(C(=O)CSc2nncn2-c2ccccc2)c(=O)[nH]c(=O)n1C1CC1,2,61*,.,-3,?,108,-1,95,
CCN(CC)c1ccc(NC(=O)Cn2nnc(-c3cccc(OC)c3OC)n2)c(C)c1,5,95*,5,-10,-8,104,1,96,
CC1CN(C(=O)c2ccc(NS(=O)(=O)c3ccc(C(C)(C)C)cc3)cc2)CC(C)O1 (stereo unspecified),.,.,.,.,.,104,.,.,
O=C(COc1ccccc1N1C(=O)c2ccccc2C1=O)c1ccc(Cl)cc1,-1,73*,2,-5,5,92,-8,98,
O=C1CN(C(=O)c2ccc(Cl)c([N+](=O)[O-])c2)c2ccccc2N1,-4,3,.,-3,7,94,.,.,
CCC(=O)c1c[nH]c(C(=O)N2CCOCC2)c1,-4,100*,.,6,-1,104,.,.,GRK2 confirm 2=-2;FAM quench SP=104
O=C(Oc1ccc(-c2nnco2)cc1)C1CCN(C(=O)c2ccc(F)cc2)CC1,-10,1,.,3,0,109,.,.,
CC(C)(C)Cc1nnc(NS(=O)(=O)c2ccc([N+](=O)[O-])cc2)s1,8,57*,.,-7,9,113,-1,97,
SMILES,LANA-H2A inh,GRK2 aptamer HTS,PKD1 inh,VLA-4 inh,HDAC3 inh,Pemphigus Ab inh,GRK2 CP1,FAM quench CP1,others
N=C1/C(=C/c2ccco2)C(=O)N=C2SC(CC(=O)N3CCCC3)=NN12,1,46*,.,-1,3,99,14,96,
CC1CCCC(C)N1C(=O)COC(=O)c1nn(C)c(=O)c2ccccc12 (stereo unspecified),1,8,.,-1,2,106,.,.,
COc1ccc([C@H]2CC(=O)C=C(c3ccccc3Oc3ccccc3)C2)cc1,-2,60*,.,-1,11,108,-2,95,
CC(C)(C)n1cnc2cc(NCc3ccc(Br)cc3)ccc21,-4,0,.,-2,1,104,-5,96,
O=S1(=O)CCC(N=Nc2c(O)n(Cc3ccccc3)c3ccccc23)C1 (stereo unspecified),-4,66*,.,-3,4,82,-1,99,
CCOc1cc(NC(=O)c2cccs2)c(OCC)cc1NC(=O)c1ccccn1,0,0,-3,1,2,81,.,.,
Cc1ccc2cc(CN(c3ccccc3C)S(=O)(=O)c3ccccc3)c(=O)[nH]c2c1,-5,0,.,1,5,.,.,.,
CCCCNC(=O)CNC(=O)c1nn(-c2ccc(OC)cc2OC)c(=O)c2ccccc12,5,8,.,1,-4,92,0,94,
O=C(COC(=O)Cc1ccsc1)Nc1ccc(Br)cc1,.,3,.,3,.,.,.,.,
COc1ccc(CNC(=O)C2CC(C)=C(C)CC2C(=O)O)cc1OC (stereo unspecified),-30,0,.,7,11,101,.,.,GRK2 confirm 2=6;FAM quench SP=98
CC(=O)c1ccc(NC(=O)c2c(C)nn(-c3ccccc3)c2Cl)cc1,-1,3,-1,2,-2,110,.,.,

# Screening results: PubChem, several laboratories
